Reference: PubChem BioAssay (Tox21)
Results filed as inconclusive are left out. A call without a number means that no potency is given here. Calls of active or inactive are those of the source. Calls come from the whole dose curve; as a rule, active = well fitted activation curve with a large enough effect in the repeat runs; inconclusive = weak or mixed curves; inactive = flat fitted curve, though single readings scatter.

Assay: A CellTox Green Cytotoxicity Assay to monitor cytotoxicity in HepG2 cells - 16 hour (AID 1224876); note: nearly all actives have a fitted effect of over 45% in size
Details: CellTox Green fluorescence; series mostly up to 76.8 µM
Text: National Center for Advancing Translational Sciences [NCATS]
NIH Chemical Genomics Center [NCGC]
U.S. Environmental Protection Agency [EPA]
National Institutes of Environmental Health Sciences [NIEHS]
National Toxicology Program [NTP]
Cell-based models are critical for drug discovery. Determining the natural cytotoxic effects resulting from test compounds is an essential research activity. A CellTox Green Cytotoxicity Assay to monitor cytotoxicity in real time of continues cell culture during 40 hours of the compound treatment was used to screen Tox21 10K library compounds in HepG2 cells. CellTox Green Cytotoxicity Assay is a nonlytic, homogeneous, biofluorescent method to measure cytotoxicity in cell culture after experimental manipulation. The assay system uses a proprietary asymmetric cyanine dye that is excluded from viable cells but preferentially stains the dead cell's DNA. […] Viable cells produce no appreciable increases in fluorescence. Therefore, the fluorescence signal produced by the binding interaction with dead cell DNA is proportional to cytotoxicity.
The mixture of HepG2 cell suspension and reagents were dispensed at 600cells/6 ul/well in 1536-well tissue culture treated black solid bottom plates using a Multidrop dispenser. After the assay plates were incubated at a 37 C/5% CO2 incubator for 5 hours, 23 nL of compounds dissolved in DMSO, positive and negative controls was transferred to the assay plate by a pintool work station. The plates were incubated at 37 C for 40 hours. The fluorescence intensity were measured at 0h, 8h, 16h, 24h, 32h and 40h time points using ViewLux plate reader during compound treatment.
Potency is the fitted concentration of half-maximal effect.

SMILES | Potency | cytotoxicity increase
COCCCCCCCCOCCC[Si](C)(O[Si](C)(C)C)O[Si](C)(C)C | inactive | 
CC[C@]12CCCN3CCc4c(n(c5ccccc45)C(=O)C1)[C@@H]32 | inactive | 
OCC1CC2CC1C1CCC(CO)C21 (stereo not given) | inactive | 
CC[C@H](C)[C@H](N)C(=O)O | inactive | 
CCCCCCc1ccc(N)cc1 | 49 µM (active) | 
CCN1CCC[C@H]1CNC(=O)c1c(OC)ccc(Br)c1OC | inactive | 
O=C(O)/C=C/c1cnc[nH]1 | inactive | 
CCCCCCCCCCCCCCCCCBr |  | -9.75% [at 15.8 µM] (inactive)
CCCC[C@H]1CN(CC2CCOCC2)C(=O)OC12CCN(C1(C)CCN(C(=O)c3c(C)ncnc3C)CC1)CC2 | inactive | 
Cn1sccc1=O | inactive | 
Cc1cc(CC(=O)O)c(C)n1-c1ccc(Cl)cc1 | inactive | 
CC1=CC(=O)/C(=C(/C)O)C(=O)O1 | inactive | 
O=C=NC1CCC(CC2CCC(N=C=O)CC2)CC1 (stereo not given) | inactive | 
COC(=O)C(C)=O | inactive | 
CC[C@H](C)[C@@H](C(=O)O)n1sc2ccccc2c1=O | inactive | 
CCCCCCCCN(C)C | inactive | 
Cc1occc1S | inactive | 
CCCCOC(=O)/C=C\C(=O)OCCCC | inactive | 
CN(C)CC/C=C1\c2ccccc2COc2ccccc21 | inactive | 
CC1CCc2cc(F)cc3c(=O)c(C(=O)O)cn1c23 (stereo not given) | inactive | 

SMILES | Potency | cytotoxicity increase
O=CNc1ccccc1 | inactive | 
O=C1c2cccc(O)c2C(=O)c2c(O)cc(CO)cc21 | inactive | 
NC(N)=N/N=C/c1c(Cl)cccc1Cl | inactive | 
NCc1ccccc1 | inactive | 
C=CC(C)(CCC=C(C)C)OC(=O)c1ccccc1 (stereo not given) | inactive | 
O=[N+]([O-])c1cc[n+]([O-])cc1 | inactive | 
O=C1Nc2cc(Cl)ccc2Oc2ccccc21 | inactive | 
Nc1nc(N)c2nc(CNc3ccc(C(=O)N[C@@H](CCC(=O)O)C(=O)O)cc3)cnc2n1 | inactive | 
O=c1[nH]cnc2ccccc12 | inactive | 
Cn1c(N)nc2nc[nH]c2c1=O | inactive | 
Cc1ccc(C(N)=O)cc1N | inactive | 
N#Cc1cc2ccccc2c2ccccc12 | inactive | 
O=C(O)Cc1cc(I)c(Oc2ccc(O)c(I)c2)c(I)c1 | inactive | 
COCCO | inactive | 
CCOC(=S)SSC(=S)OCC | inactive | 
CC(=O)[C@@]1(O)CC[C@H]2[C@@H]3C[C@H](C)C4=CC(=O)CC[C@]4(C)[C@H]3CC[C@@]21C | inactive | 
ClC(Cl)(Cl)c1ccc(C(Cl)(Cl)Cl)cc1 | inactive | 
O=C(O)C(c1ccc(Cl)cc1)c1ccc(Cl)cc1 | inactive | 
O=C(Cl)c1ccc([N+](=O)[O-])cc1 | inactive | 
NCCCOCCOCCOCCCN | inactive | 
